Compound activity from PubChem BioAssay.
Pf Dd2 inh: inhibitors of Plasmodium falciparum Dd2 growth. AID 1347417. Potency, µM (doses to about 28.9 µM), inactives show at the top dose activity, negative = inhibition, usual class: inhibitors. P. falciparum Dd2 growth, SYBR Green, 72 h. hit rate 4.3% among 120,000; active = well fitted inhibition curve with a large enough effect;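 also: plate controls were DMSO vehicle for no effect and reference drug for full effect; nearly all actives have a fitted effect of over 65% in size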
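Infected erythrocytes (Dd2, 0.3% parasitemia, 2.5% hematocrit final) are added to compound in RPMI-1640/Albumax II medium, grown 72 h at 37C in low oxygen, then lysed with saponin/Triton-X containing SYBR Green and read by fluorescence.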
Active calls of the source: *; i = inactive; [ ] = remark or other dose. This excerpt belongs to a sample that is enriched for hits. Potency is read from the fitted curve at half-maximal effect.

SMILES	Pf Dd2 inh
COc1cccc(NC(=O)N2CCCC3(C2)Nc2cccnc2NC3=NC2CCCC2)c1 (stereo not drawn)	-1%[5.79 µM]
CN1c2cc(C(=O)Nc3cccc(OC(F)(F)F)c3)ccc2C(=O)N2CCCCC21 (stereo not drawn)	-20%
O=C(c1ccoc1)N1CCC2(CC1)CC(N(Cc1ccc(F)cc1)C1CC1)CCO2 (stereo not drawn)	13µM*
CC(C)(C)c1coc([C@@H]2COCCN2Cc2cnc3ccccc3c2)n1	-13%[44.1 µM]
COc1ccc(CCC(=O)N2CCCN(c3cc(-c4ccc(OC)cc4)[nH]n3)CC2)cc1	-13%
COCCN1C(=O)c2ccccc2C(C(=O)NCc2ccc(Cl)cc2)C12CCCCC2 (stereo not drawn)	i
O=C(c1cccc(F)c1)N1CCC2(CCCCO2)CC1	i
CCOC(=O)c1nc(Nc2ccc(OC)cc2)c2ccccc2n1	20%
COc1ccc(CN2CCC(CO)(CN3CCCC3)CC2)cc1OC	-14%
Cc1nc(N2CCCC2)c2c(C(=O)Nc3cccc(Cl)c3)c(C)oc2n1	i
CCN1c2cc(C(=O)Nc3cccc(OC)c3)ccc2C(=O)N2CCCCCC21 (stereo not drawn)	i
O=C(O)CCC(=O)Nc1sc2c(c1C(=O)Nc1ccccc1)CCCCC2	2%
COc1cccc(NC(=O)CC2CCCCN(C)C2=O)c1 (stereo not drawn)	11%
CC(C)NC(=O)c1ccc(-n2c(-c3ccccc3)cc3c2CCCC3)cc1	i
Cn1c(CN2CCN(c3ccc(C#N)cn3)CC2)nnc1C1CC(N)C1 (stereo not drawn)	-14%
O=C(c1ccc(F)cc1)N1C[C@@H]2OCC(=O)N(Cc3ccccn3)[C@@H]2C1	20%[44.1 µM]
COc1ccc(C(=O)N2CCC3(CC2)CC(OCC2CC2)CCO3)cc1 (stereo not drawn)	-9%
COc1ccc(CN2CCCc3nc(C)nc(-c4ccc(O)cc4)c3C2)cc1	-41%
CC(=O)NCC(=O)N1Cc2ccccc2CC2(CCN(CC3CCOCC3)C2)C1 (stereo not drawn)	4%
COC[C@@H]1CN(C(=O)c2nn(C)c3ccccc23)C[C@H]1C(N)=O	-9%
COCC(=O)NC[C@@H]1C=C(C)[C@H](Cc2nc3ccc(F)cc3[nH]2)C[C@H]1C(C)C	13µM*
CN(C)Cc1ccc(-c2cc(-c3cn[nH]c3)c3cncn3c2)cc1	11%[44.1 µM]
CCCCN(CC)CCCNC(=O)c1cc2c(=O)[nH]c3ccccc3c2n1C	8.9µM*
c1ccc(CC2=NOC3(CCN(Cc4c[nH]c5ccccc45)CC3)C2)cc1	13µM*
O=C(O)CN1CCC[C@]2(C(=O)O)CN(Cc3cccc(O)c3)CC[C@@H]12	-5%
SMILES	Pf Dd2 inh
Cc1ccccc1OCCn1cc(C(=O)C2CCCCC2)c2ccccc21	-9%
CCCN(CCC)CCCNC(=O)c1cc2c(=O)[nH]c3ccccc3c2n1C	i
Cc1ccc(CCNC(=O)Cn2c(-c3cccs3)cc3ccccc32)cc1	13µM*
CCc1ccc(NC(=O)C2CCN(S(=O)(=O)c3c(C)noc3/C=C/c3cccs3)CC2)cc1	13µM*
Cc1ccc([S+](=O)([O-])N2CCC(N3CCCNC3=O)CC2)cc1	7%
COCCN1C(=O)c2ccccc2C(C(=O)Nc2nnc(COC)s2)C12CCCCC2 (stereo not drawn)	-26%
FC(F)(F)c1ccc(O[C@H]2COCCN(Cc3cccnc3)C2)nc1	-5%[44.1 µM]
COC(=O)CNC(=O)c1cc(-c2ccccc2OC)c2cnn(C)c2n1	14%
CC(=O)Nc1ccc(-c2nnc3n2CCCC3)cc1	25%
CCc1cccc2c(C(CC(=O)N3CCCCC3)c3cccc(C)c3)c[nH]c12 (stereo not drawn)	i
COCC(=O)N[C@@H]1CN(Cc2cccc(OC)n2)CC[C@@H]1CO	8%
Cc1ccc(C2NC(=O)N(CC(=O)Nc3ccc(Br)c(C)c3)C3=C2C(=O)OC3)cc1 (stereo not drawn)	i
COc1ccc(NC(=O)C2=NO[C@@H]3CN(Cc4ccc(F)cc4)C[C@H]23)cc1	i
COC[C@H]1CCCN1C(=O)C[C@@H]1O[C@H](CNC(=O)c2ccc(C)cc2)[C@@H](O)[C@H]1O	-25%[44.1 µM]
O=C1CC(c2ccccc2)N(C(=O)CNC(=O)NC2CCCCC2)CCCCCN1 (stereo not drawn)	i
CC(=O)c1cc(CN(CCc2ccccc2)CC2CCCN(C)C2)cs1 (stereo not drawn)	13µM*
Fc1cccc(CN2CCCC3(CCN(c4cnccn4)C3)C2)c1F (stereo not drawn)	-4%
Cc1cccc(-c2nc(CN3C(=O)CN=C(c4ccccc4)c4ccccc43)c(C)o2)c1	-22%
Cc1noc(C)c1CN[C@@H]1C[C@H](CO)[C@@H](O)[C@H]1O	10%[44.1 µM]
O=C(CSc1c2c(nc3cc(Cl)ccc13)CCCC2)N1CCN(c2ccccc2)CC1	11µM*
Cc1cc(C(=O)N2CC(c3nnc(C(C)C)o3)C3(CCOCC3)C2)n(C)n1 (stereo not drawn)	7%
COc1ccc2[nH]c(C(=O)N3CCC4(CC3)CC(c3nc(C)no3)N(C)C4)cc2c1 (stereo not drawn)	7.9µM*
CCCn1cc(C2CCN(S(=O)(=O)c3c(C)c(C)cc(C)c3C)CC2)c2ccccc21	10µM*
COc1ccccc1CNS(=O)(=O)c1cc(Br)cc2c1N(C(=O)C1CC1)CC2	1%
CN(C)c1cccc(-c2cnc(Nc3ccc4c(c3)OCCO4)c3c2CCO3)c1	-29%[44.1 µM]
SMILES	Pf Dd2 inh
COc1ccc(C2Cn3nnc(-c4nc(C(C)(C)C)no4)c3CO2)cc1 (stereo not drawn)	i
COc1ccc(CN2C(=O)[C@@H]3C[C@@H](CN3C(=O)c3cnccn3)Oc3ccccc32)cc1	-26%[44.1 µM]
CN(C)C[C@@H]1CN(c2ncccn2)C[C@H]1NC(=O)c1ccc(C#N)cc1	i
COCCOCc1nc(C2CCCCN2C(=O)Nc2cccc(Cl)c2)no1 (stereo not drawn)	i
CCc1cccc(NC(=O)Nc2ccc3c(c2)N(C)C(=O)c2ccccc2S3)c1	i
COCC(=O)NC[C@H]1Cn2c(-c3ccc(Cl)cc3)cnc2CO1	i
CCC1CN(Cc2cn(Cc3ccccc3)nc2-c2cc3ccccc3o2)CCO1 (stereo not drawn)	10µM*
COCCNc1cc(-c2noc([C@@H]3CCCN3C3CCN(C(C)=O)CC3)n2)ccn1	i
CC(C)(C)c1ccc(-c2cc(C[C@H]3CNCC[C@H]3CC(=O)NCc3ccc(F)cc3)no2)cc1	-3%
O=C(NCC1CCOCC1)c1cccc(C(F)(F)F)c1	16%
CCOC(=O)c1cc(-c2ccccc2)n(-c2cccc(C(=O)Nc3cccc(C)c3)c2)c1C	11µM*
O=C(CCc1conc1-c1ccc(F)cc1)NCc1cccc(Br)c1	i
Cc1cccc(OCc2ccc(-c3nc(C#N)c(NCc4cccnc4)o3)o2)c1	7.9µM*
CN(Cc1ccc(F)cc1)S(C)(=O)=O	7%[44.1 µM]
C=CCn1cc(CN2CCC(Oc3ccc4ccccc4c3)(C(=O)O)CC2)cn1	8%
CC(C)N1C[C@H](O)C[C@H]1c1nnc2n1CCN(C(=O)c1cccn1C)CC2	19%
CCCNC(=O)C(NC(=O)c1ccc(C)cc1)C1CCN(C(=O)c2ccc(F)cc2)CC1 (stereo not drawn)	i
COc1cccc(N2C(=O)NC(=NC3CCCCC3)C23CCN(Cc2ccccc2)CC3)c1	-19%
O=C(NC1CCN(c2cc(-c3cccs3)[nH]n2)C1)c1ccccc1Br (stereo not drawn)	i
O=C(c1cn[nH]c1)N1CC2(C1)CN([S+](=O)([O-])c1ccc(OC(F)(F)F)cc1)CC2COc1ccccc1 (stereo not drawn)	-5%
CCCS(=O)(=O)N1CCC2(CC1)CC1C(=O)NCCN1C2 (stereo not drawn)	7%
COc1ccc(C2N=C(N)Nc3nc4ccccc4n32)c(OC)c1OC (stereo not drawn)	-20%
Cc1cccc(C)c1NC(=O)CCCN1C(=O)CCn2nc(-c3cn(C)c4ccccc34)cc21	44%
